Data reported in PubChem BioAssay AID422 (Emory University Molecular Libraries Screening Center, 2006).
The whole screen tested about 160,000 compounds, of which about 310 (0.19%) were called active. The full list was thinned out, with actives kept by preference. Values without a mark were called inactive. Rule as the data show it: active = inhibition above about 30%; inactive = the rest.

target: 14-3-3 protein gamma (Homo sapiens) (UniProt P61981); assay: modulators of 14-3-3 gamma protein binding, primary screen, biochemical, fluorescence polarization (AID 422); conditions: FP, 14-3-3gamma / TMR-pS259-Raf peptide binding; at 40 µM; active compounds read high;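 also: 0% = protein plus tracer without compound and 100% = blank with tracer alone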
Sequence (P61981 whole entry, looked up): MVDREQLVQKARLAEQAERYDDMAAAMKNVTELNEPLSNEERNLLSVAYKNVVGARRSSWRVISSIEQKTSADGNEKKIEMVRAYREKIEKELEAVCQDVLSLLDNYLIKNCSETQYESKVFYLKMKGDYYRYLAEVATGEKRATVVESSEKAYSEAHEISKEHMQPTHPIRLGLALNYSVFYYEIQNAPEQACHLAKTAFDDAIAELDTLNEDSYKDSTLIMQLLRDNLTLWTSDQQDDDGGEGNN

Row | SMILES | inhibition
1 | COc1cc2ccccc2cc1C(=O)NCCc1ccccc1 | 76% (active)
2 | Cc1ccc(-c2cc(C(=O)OCC(C)C)c3cc(C)ccc3n2)cc1 | 3.92%
3 | CC1CCN(S(=O)(=O)c2ccc3ncn(CC(=O)N4CCN(Cc5ccccc5)CC4)c(=O)c3c2)CC1 | 1.95%
4 | CN1C(=O)NC(c2cccc(Cl)c2)C2=C1CCCC2=O (centres undefined) | 2.47%
5 | CC(=O)OCC#CCSc1nc2ccccc2o1 | -1.9%
6 | COc1ccc(-c2nc(CS(=O)CC(=O)NCc3ccccn3)c(C)o2)cc1 (centres undefined) | 99.2% (active)
7 | CCOc1ccc(S(=O)(=O)N2CCC(C)CC2)c2ccccc12 | -10.1%
8 | O=C(Nc1ccc(-c2nnc(-c3ccccc3)o2)cc1)c1ccc(Br)o1 | 116% (active)
9 | COc1ccc(C2C=C(c3ccc(-c4ccccc4)cc3)Nc3ncnn32)cc1 (centres undefined) | -7.71%
10 | COc1ccc(CNCC2OCCc3ccccc32)cc1OC (centres undefined) | -5.29%
11 | O=C(CCSCc1cccc(F)c1)N1CCc2ccccc21 | -8.82%
12 | O=C(Nc1ccccc1C(F)(F)F)c1ccc(SC2CCCCC2)c([N+](=O)[O-])c1 | -3.43%
13 | O=C(OCCN1C(=O)c2ccccc2C1=O)c1ccc([N+](=O)[O-])cc1 | 5.13%
14 | CCN1C(=O)c2cccc3c(N)ccc1c23 | 5.38%
15 | COc1ccc(N=Cc2c(O)[nH]c3ccccc23)cc1OC | -6.05%
16 | Cc1ccc(C2OC3(C(=O)c4ccccc4C3=O)C3C(=O)N(c4ccc(Br)cc4)C(=O)C23)cc1 (centres undefined) | -39.8%
17 | Cc1[nH]c2ccccc2c1C(=O)CSc1nc2ccccc2s1 | -9.51%
18 | CCc1ccc2oc(-c3cc(NC(=O)c4ccc(OC)cc4)ccc3Cl)nc2c1 | -44.5%
19 | CCN(CC)c1ccc2cc(C(=O)NC(C)=O)c(=Nc3ccccc3OC)oc2c1 | 133% (active)
20 | O=C(NC1CCCCNC1=O)c1ccc(N2CC3CC(C2)c2cccc(=O)n2C3)c(NC(=O)c2ccccc2Br)c1 (centres undefined) | -4.63%

Row | SMILES | inhibition
21 | Cc1sc(NC(=O)c2cc(=O)c3ccccc3o2)nc1-c1ccccc1 | 0.55%
22 | CCN(CC)C(=O)CSc1nc2ccccc2n1S(=O)(=O)c1cccc([N+](=O)[O-])c1 | -1.43%
23 | CCOC(=O)c1cc2c(=O)n3ccccc3nc2n(CCCOC)c1=NC(=O)c1cccc(Br)c1 | 0.86%
24 | CN1C(=O)c2cccc3c(N)ccc(c23)C1=O | 85.5% (active)
25 | O=C(Nc1ccccc1O)c1ccco1 | -6.85%
26 | COc1ccc(CN2C(=O)CCC2(C)C(=O)NC2CCCCCC2)c(OC)c1 (centres undefined) | -7.62%
27 | O=C(NC1CCCCCCCCCCC1)c1cnc2n(c1=O)CCS2 | -1.96%
28 | O=C(Cc1ccc(Cl)cc1)Nc1cccc(-c2nc3ccccc3o2)c1 | -129%
29 | Fc1ccc(Nc2nc(NCc3ccccc3)c3ccccc3n2)cc1 | -3.64%
30 | COc1cccc(C=Nc2cccc(C(=O)Nc3cccc4ccccc34)c2)c1O | 2.57%
31 | Cc1ccc(CNC(=O)CN2CCN(Cc3ccc(Cl)cc3)C2=O)cc1 | -3.75%
32 | CN(C)/C=C1/Nc2ccccc2C1=O | -0.95%
33 | COc1cc2c(cc1OC)C(COc1ccc3c(C)cc(=O)oc3c1)N(C(=O)c1cc(C)cc(C)c1)CC2 (centres undefined) | -4.93%
34 | C=C(C)Cn1c(-c2ccc(N(C)C)cc2)nc2ccccc21 | -2.28%
35 | Cc1ccc(NC(=O)c2cccc(Oc3ccc(C#N)cc3)c2)cc1 | -12%
36 | CCc1sc(-c2cc3cccc(OC)c3oc2=O)nc1-c1ccc(C)cc1 | -56.6%
37 | CCCCN(CC)C(=O)C1c2cc(OC)c(OC)cc2C(=O)N(C)C1c1ccccc1F (centres undefined) | -7.13%
38 | CCCCNC(=O)C1c2ccccc2C(=O)N(C)C1c1c[nH]c2ccccc12 (centres undefined) | -0.96%
39 | COc1ccc(N2C(=O)CCC(C(=O)Nc3ccc(Br)cc3C)C2c2ccc(OC)c(OC)c2)cc1 (centres undefined) | -9.11%
40 | CCCCc1nc(N)c(C#N)c(-c2ccccc2Cl)c1CCC | -5.82%

Row | SMILES | inhibition
41 | CC(C)c1ccc(NC(=O)c2ccc(F)c(S(=O)(=O)NCc3ccccc3Cl)c2)cc1 | -7.39%
42 | Cc1ccc2c(=O)c(CN3CCOCC3)c(C)[nH]c2c1C | -4.4%
43 | CN(Cc1ccccc1)S(=O)(=O)c1ccc2c(c1)CCN2C(=O)C1CCC1 | -4.53%
44 | O=C(CN1CCCN(S(=O)(=O)c2ccc(Br)cc2)CC1)Nc1ccccc1F | -7.48%
45 | COc1cc(N=Cc2c(O)[nH]c3ccccc23)cc(OC)c1OC | 1.7%
46 | O=C(Nc1cccc2cccnc12)c1cccc(N2C(=O)CCC2=O)c1 | 2.56%
47 | CC(C)(C)c1ccc(-c2nc(Cc3ccc(Cl)cc3)no2)cc1 | -5.54%
48 | Cc1cc(NCCN2CCCCCC2)n2c(nc3ccccc32)c1C#N | -60.5%
49 | Cc1c(Cl)cccc1N1C(=O)C2C3c4ccccc4C(c4ccccc43)C2C1=O (centres undefined) | 1.55%
50 | Cc1c(-c2nc3ccccc3c(=O)[nH]2)sc2nc(-c3ccccc3)nc(N)c12 | -34.5%
51 | CCc1ccc(OCCSc2nc3ccccc3c(=O)[nH]2)cc1 | -1.81%
52 | CC(C)CN(CC(C)C)S(=O)(=O)c1ccc(Br)cc1 | -5.87%
53 | COc1cc(C2Nc3ccccc3NC3=C2C(=O)CC(c2ccccc2Cl)C3)cc(Cl)c1O (centres undefined) | -12.8%
54 | CC1=C(C(=O)OCCc2ccccc2)C(c2cccc([N+](=O)[O-])c2)NC(=O)N1 (centres undefined) | -4.75%
55 | CCN1C(=O)c2cccc3c(S(=O)(=O)NC4CC(C)(C)NC(C)(C)C4)ccc1c23 | -11.1%
56 | CSCCC(NS(=O)(=O)c1cccs1)C(=O)Nc1ccc(F)cc1 (centres undefined) | -1.64%
57 | COc1ccc(NC(=O)c2cc([N+](=O)[O-])ccc2Cl)cc1OC | -12.3%
58 | COc1ccc(CCNC(=O)c2cc(Cl)ccc2OC)cc1 | -6.62%
59 | O=C1NC(c2ccc(Cl)cc2)C(C(=O)c2ccccc2)C(O)(C(F)(F)F)N1 (centres undefined) | 9.54%
